The campaign covered roughly 220,000 compounds. About 8,200 (3.7%) were called active. What follows is part of a selection rich in actives, with near analogues and random picks from the rest. A number with no mark means an inactive call.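 How the source made its calls: active means compounds that reduced the stress-induced luciferase reporter signal by more than about 70% of percent inhibition (limit read from the data); inactive means the rest.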

A short description of the experiment: inhibitors of CHOP promoter induction, primary screen, cell-based, unfolded protein response, luciferase reporter (AID 2732).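 Further: 0% = tunicamycin plus vehicle and 100% = wells without tunicamycin.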 Conditions: CHO-K1 CHOP-promoter luciferase, tunicamycin-induced, 15-18 h; at 10 µM; active compounds read high. In general terms: Reporter assays use an easily measured gene product as a stand-in for the process of interest.
In the case of `CC(C)(C)N1CC(c2nc3ccccc3n2Cc2ccc(F)cc2)CC1=O` (stereo unspecified), the inhibition (commonly the relative decrease from the control value, in per cent) was -17.7%.
Regarding `CCOC(=O)CSc1nc(C)c(Oc2ccc(Cl)cc2Cl)c(=O)[nH]1`, the inhibition is 10.4%.
In the case of `Cc1cc(C)cc(NS(=O)(=O)c2ccc(Oc3ncc(C(F)(F)F)cc3Cl)cc2)c1`, the inhibition was 90.3% (active).
In the case of `Cn1c(=O)c(=O)n(C)c2cc(S(=O)(=O)NCCN3CCN(c4ccccc4F)CC3)ccc21`, the inhibition was 10.2%.
The result for `CCNc1nc(NCC)nc(N(C)n2cnnc2)n1` reads 2.32%; that for `O=[N+]([O-])c1cc(Cl)cc(/C=N/NC(=S)Nc2cc(S(=O)(=O)N3CCOCC3)ccc2Cl)c1O`, 24.1%; that for `Cc1cc(Oc2ccc(Cl)cc2)nc(SCC(=O)c2ccccc2)n1`, 70.2% (active).
Consider `COC(=O)c1ccc(COc2ccc(/C=N/NC(=O)C(=O)Nc3ccc(OC)cc3)cc2OC)o1`, for which the inhibition was 17.4%.
Regarding `CN(c1ccccn1)c1ncnc2[nH]ncc12`, the inhibition was 16.3%.
The result for `COc1ccc(C(=O)N2CC3(C)CC2CC(C)(C)C3)cc1OC` (stereo unspecified) reads -6.24%; that for `CC(Nc1nc(N2CCOCC2)nc2ccccc12)c1ccccc1` (stereo unspecified), 16.9%; that for `COc1ccccc1N(C)S(=O)(=O)c1ccc(C(=O)NC2CCCCCC2)cc1`, 19.2%.
Take `COP1(=O)C[C@@H](O)[C@@H](O)[C@@H](COCc2ccccc2)O1` (stereo partly specified): the inhibition was -7.84%.
`S=c1[nH]nc(-c2cccs2)n1/N=C/c1cn(-c2ccccc2)nc1-c1ccc(Cl)cc1`: the inhibition is 57.5%.
With `Cc1nnc(SCc2ccc(C(=O)c3ccc(Cl)cc3)o2)n1-c1ccccc1`, the inhibition is 24.9%.
The same measure for `CC1C(=O)NC(=O)C1c1ccccc1` (stereo unspecified): 8.56%; for `CCOc1cc(/C=C(/C#N)c2ccc(Cl)cc2)cc(Cl)c1OCC(=O)O`: 87.8% (active).
`C=CCOC(=O)C1=C(C)NC(C)=C(C(=O)OCC=C)C1c1cccs1`: the inhibition is 86.8% (active).
Regarding `CCOC(=O)c1c(CC(C)C)csc1/N=C/C1=C(O)CCCC1=O`, the inhibition was 24.8%.
The result for `C=CCNc1ncnc2ccc(Br)cc12` reads 27.4%; that for `CC1(C)COC(c2cccn2Cc2ccccc2Cl)=N1`, 71.8% (active).
The same measure for `Brc1ccc(-c2csc(N/N=C/c3ccc4c(c3)OCO4)n2)cc1`: 26.8%; for `O=C(NC1CC1)c1ccc(-c2ccccc2)cc1`: -3.76%; for `Cc1ccc(-c2cc(C(=O)NN)n[nH]2)o1`: 2.15%.
The same measure for `Cc1coc2cc3oc(=O)c(CCC(=O)O)c(C)c3cc12`: -3.28%.
As to `CC(=O)c1cc(NC(=O)c2ccccc2)c(=O)oc1/C=C/N(C)C`, the inhibition is 11.8%.
The same measure for `CC(C)(C)c1nc(NCC2CCCO2)c2nnn(Cc3ccccc3)c2n1` (stereo unspecified): 71.1% (active).
`COc1cc(C(=O)OC(C)C(=O)NCC2CCCCC2)cc(NC(=O)c2ccco2)c1OC` (stereo unspecified): the inhibition was 101% (active).
The result for `Cc1c(C)c(C)c2[nH]c(=S)[nH]c2c1C` reads 20.2%.
As for `CCOC(=O)Cn1c(-c2cccnc2Cl)nc2ccccc21`, the inhibition was -1.12%.
With `Cc1cc(N2CCOCC2)nc2ccc(NC(=S)N3CCN(Cc4ccccc4)CC3)cc12`, the inhibition is 80.6% (active).
Take `O=C(NNS(=O)(=O)Cc1ccccc1)c1ccc([N+](=O)[O-])cc1`: the inhibition is 0.23%.
The result for `CCOC(=O)c1ccc(NC(=O)c2nc[nH]c2C(=O)N[C@@H](CCCCNC(=O)OC(C)(C)C)C(=O)OC(C)(C)C)cc1` reads 44.5%; that for `Cc1oc(C(N)=O)cc1COc1ccc(C(N)=O)cc1`, 0.47%.
The result for `Cc1cc(C)c(C#N)c(SCC(=O)Nc2ccccc2)n1` reads 41.3%; that for `O=c1c(Cl)c(NCc2ccc(F)cc2Cl)cnn1C12CC3CC(CC(C3)C1)C2`, 78.6% (active); that for `O=C(Nc1ccccc1)O/N=C1/CCCc2occc21`, -8.45%.
Consider `Oc1ccc(/C=N/Nc2nc(-c3ccccc3F)nc3ccccc23)c(O)c1`, for which the inhibition is 57.6%.
`COCCN(CCOC)S(=O)(=O)c1ccc(/C(O)=C(\C#N)c2nc3ccccc3[nH]2)cc1`: the inhibition is 1.37%.
On to `COc1ccc(OC)c(Nc2nc3ccccc3n3cnnc23)c1`, for which the inhibition was 24.5%.
The result for `Cc1cc(C)nc(Nc2n[nH]c(-c3ccccc3N)n2)n1` reads -32.3%.
As for `COc1ccc(NC(=O)C2=C(C)NC(=O)NC2c2ccccc2[N+](=O)[O-])cc1` (stereo unspecified), the inhibition was -5.78%.
Take `CCc1ccc(NC(=O)N[C@H](C(=O)O)C(C)CC)cc1` (stereo partly specified): the inhibition is -4.67%.
As to `CCCc1ccc(C(=O)[C@@H]2[C@@H](C(C)=O)N3c4ccc(F)cc4C=C[C@@H]3[C@@]23C(=O)Nc2ccccc23)cc1`, the inhibition is 72.2% (active).
Turning to `Cc1ccc(NC(=O)CSc2nnc(COc3ccccc3C)o2)cc1`, the inhibition was 39.4%.
Turning to `CC1Cc2ccccc2N1CC(=O)Nc1ccc(S(N)(=O)=O)cc1` (stereo unspecified), the inhibition is -11.8%.
Take `CCN(CC)CCC(c1ccc2c(c1)OCO2)c1c(OC)cc(OC)c2c(-c3ccccc3)cc(=O)oc12` (stereo unspecified): the inhibition is -37.9%.
As to `O=C(C1=C(O)C(=O)N(CCOCCO)C1c1ccccn1)c1cccs1` (stereo unspecified), the inhibition is 8.68%.
In the case of `FC(F)(F)c1cccc(-c2nc(COc3ccc(Cl)cc3Cl)no2)c1`, the inhibition was -14.1%.
As to `O=C(Nc1ccc2c(c1)C(=O)OC2)Nc1cccc2ccccc12`, the inhibition is 90.2% (active).
Regarding `Cc1cc(C)c2cc(CN(Cc3nnnn3Cc3ccc(F)cc3)C3CCCC3)c(=O)[nH]c2c1`, the inhibition was 8.91%.
For the compound `O=c1[nH][nH]c(=O)c2cc(N3CCCC3)ccc12`, the inhibition was 2.26%.
As for `CCCCNC(=O)CCn1c(=O)c2ccccc2n(Cc2cc(C)ccc2C)c1=O`, the inhibition is 86.5% (active).
The same measure for `COc1cc(C(CCN2CCN(c3ccccc3)CC2)c2c(OC)cc(OC)c3ccc(=O)oc23)cc(OC)c1OC` (stereo unspecified): -15.7%; for `CC1=C/C(=N\S(=O)(=O)c2ccccc2)C(C(C)C)=CC1=O`: 49.7%.
In the case of `Cc1ccc(-c2noc(CCC(N)=O)n2)cc1`, the inhibition was 10.7%.
As to `Cc1ccc(N2C(=O)CC(N3CCSCC3)C2=O)c(C)c1` (stereo unspecified), the inhibition is 19.1%.
Regarding `COC(=O)c1ccc(Oc2nc(Nc3ccc(F)cc3)nc(N3CCCC3)n2)cc1`, the inhibition was 73.6% (active).
Turning to `Cn1c(SCC(=O)N/N=C/c2ccc(O)c(O)c2)nc2ccccc21`, the inhibition is -4.19%.
Consider `Cc1cc(C)c(NC(=O)CN2C(=O)NC(Cc3ccccc3)C2=O)c(C)c1` (stereo unspecified), for which the inhibition was 11.3%.
The result for `COc1ccc2[nH]c(=S)cc(C)c2c1` reads -0.1%; that for `CC(C)(C)c1ccc(Oc2ccc(N)cc2)cc1`, 107% (active); that for `CC(=O)Nc1ccc(/C=N/NC(=O)c2cccs2)cc1`, -21.6%.
The result for `COC(=O)C1=C(N)Oc2cc(C)[nH]c(=O)c2C1c1ccc(Cl)cc1` (stereo unspecified) reads -8.98%; that for `Cc1nnsc1C(=O)NCc1c(F)cccc1Cl`, 15.1%; that for `O=C(Nc1ccccc1F)c1ccccc1-c1ccccc1`, 1.92%.
On to `Cn1cccc1/C=C1\SC(=S)N(NC(=O)c2ccc(Cl)cc2)C1=O`, for which the inhibition was 20.4%.
With `C(=N\Nc1ccc2ccccc2n1)/c1ccc2c(c1)OCO2`, the inhibition is 71% (active).
As to `COc1ccc(N2C(=O)C3C(C2=O)C(C(=O)c2ccccc2)N2CCCC32)cc1` (stereo unspecified), the inhibition is 11.9%.
The same measure for `CC1=CC2=NC(=O)/C(=C/c3coc4ccccc4c3=O)C(=N)N2O1`: 10%.
In the case of `O=c1oc2ccccc2cc1-c1csc(Nc2ccc(O)cc2)n1`, the inhibition was -72.5%.
`S=c1nc2ccccc2c2nc(-c3cccnc3)[nH]n12`: the inhibition is -22.9%.
The same measure for `Cc1ccc(Nc2c3c(nc4ccccc24)CCC3)cc1`: 17.5%.
On to `CCC(C(=O)OCC(=O)Nc1ccc(C(=O)Nc2ccc(OC)cc2)cc1)c1ccccc1` (stereo unspecified), for which the inhibition is 89.3% (active).
Regarding `CC(NCc1ccccc1OC1CCCC1)c1ccccc1` (stereo unspecified), the inhibition is 11.4%.
`N#Cc1c(N)n(CCOC(=O)c2ccc(Cl)cc2)c2nc3ccccc3nc12`: the inhibition was -17.1%.
For the compound `CC(C)(C)c1ccc(CCC2OCC(CN3CCOCC3)O2)cc1` (stereo unspecified), the inhibition is 3.73%.
For the compound `CCC1C(C#N)=C(SC)NC2=C1C(=O)CC(C)(C)C2` (stereo unspecified), the inhibition was 73.6% (active).
The same measure for `CC(CO)(CO)NC(=O)c1ccc(=O)[nH]n1`: 0.5%; for `CC(C)(C)C(=O)Nc1c(Br)c(C2CC2)nn1-c1ccccc1`: 0.02%.
The same measure for `Cc1ccc(NC(=S)NC(NC(=O)Cc2cccc3ccccc23)C(Cl)(Cl)Cl)cc1` (stereo unspecified): 110% (active).
On to `Cc1ccccc1NC(=O)Cc1nnc(SCC(=O)N2CCN(c3ccccc3)CC2)n1C`, for which the inhibition is 26.1%.
For `CCOC(=O)N1CCN(C(=O)C2CCN(Cc3ccc(OC)cc3OC)CC2)CC1`, the inhibition was 18.3%.
The same measure for `Cn1cc(/C=C/c2nc3ccccc3c(=O)n2-c2cccc([N+](=O)[O-])c2)c2ccccc21`: 86% (active).
The same measure for `COc1ccccc1C(c1nnnn1C(C)(C)C)N1CCN(Cc2ccccc2)CC1` (stereo unspecified): -9.46%; for `CCC1=NN2C(=N)/C(=C/c3cc(C)n(-c4ccccc4)c3C)C(=O)N=C2S1`: -8.4%; for `CCOC(=O)N1CCN(C(=O)CSc2nc(C)nc3c2c(=O)n(C)c(=O)n3C)CC1`: 28.2%.
The result for `CCCc1nc(-c2cc3cc(C)ccc3[nH]c2=O)no1` reads 14.6%; that for `CCn1c(SCC(=O)Nc2sc(C)c(C)c2C#N)nnc1C1CC1`, 5.65%; that for `Cc1ccc(-n2[nH]c(C)c(/C=N/N3C(=O)c4cccc5cccc(c45)C3=O)c2=O)cc1`, 36.5%.
In the case of `COc1ccc(-c2csc(NC3OC(=O)c4ccccc43)n2)cc1` (stereo unspecified), the inhibition was -118%.
Regarding `CSc1nc(-c2ccccc2)nc(C(Cl)Cl)n1`, the inhibition is 102% (active).
Consider `CC(=O)NC(=S)Nc1ccc(NC(=S)NC(=O)c2ccc([N+](=O)[O-])cc2)cc1`, for which the inhibition is -4.53%.
On to `CCOC(=O)c1sc2nc(C)[nH]c(=O)c2c1C`, for which the inhibition is 3.38%.
Take `Cc1ccc(Nc2nc(CSc3nnnn3-c3ccccc3)cc(=O)[nH]2)cc1`: the inhibition is 81.8% (active).
Regarding `C[C@H](NC(=O)OC(C)(C)C)c1nnc(SCC(N)=O)o1`, the inhibition is 26.6%.
For the compound `C/C(=N\Nc1cccc(C(=O)O)c1)c1ccc2c(c1)Nc1ccccc1S2`, the inhibition was -2.01%.
Regarding `CCCC(=O)Nc1nnc(-c2ccccc2)o1`, the inhibition is 0.67%.
For `CCc1ccc(Nc2ncc3c(n2)CC(c2ccco2)CC3=O)cc1` (stereo unspecified), the inhibition was 78.5% (active).
Regarding `COCCN1C2=C(COC(C)(C)C2)C(=S)NC1c1ccccc1` (stereo unspecified), the inhibition is 12.9%.
Turning to `CCc1nc(C)ccc1OCC(=O)N(CC)CC`, the inhibition was 18.9%.
Regarding `Cc1onc(-c2ccccc2)c1C(=O)N=C(N)c1ccc(Cl)cc1`, the inhibition was 6.38%.
Consider `Cc1ccc(-c2noc(CSc3nnnn3-c3ccccc3)n2)cc1`, for which the inhibition is 70.7% (active).
Turning to `Cc1ccc(NC(=O)Nc2ccccc2)c(Br)c1`, the inhibition was 38.2%.
In the case of `COC(=O)CNS(=O)(=O)c1ccc(OC)cc1`, the inhibition is 3.65%.
As to `CCCCN1C(=O)/C(=C2/C=CC=CN2C)SC1=S`, the inhibition is -3.04%.

(Values after PubChem BioAssay AID2732 (Emory University Molecular Libraries Screening Center, 2010).)
